# According to paper PMC9574860, “Chemical Toolkit for PARK7: Potent, Selective, and High-Throughput” (Journal of Medicinal Chemistry, 2022):
# Hit rate of the full screen: of about 7,900 compounds, about 400 (5.1%) showed an effect of 50% or more. This is one part of a sample in which strong results are shown more often than they occur.
# Target: Parkinson's disease protein 7 (PARK7/DJ1) (human, UniProt Q99497)
# Test: primary screen, percent inhibition; read as competition with a fluorescent probe by fluorescence polarization; higher = more effect of the substance
# Details: 100 µM
# Experimental: The screen was conducted using the conditions as described above in 1536-well plates (Corning 3724) with a reaction volume of 8 μL per well. The compound library containing 7887 covalent fragments was purchased at Enamine Ltd. and received as 100 mM DMSO stocks in 384 well LDV Echo plates (Labcyte LP-0200). Stock solutions of 0.26 μM PARK7 and 80 nM JYQ-107 were prepared. Using a Labcyte Echo550 acoustic dispenser, 8 nL of the DMSO stock solution of the library compounds was transferred from the source plates into the empty 1536-well screening plates to obtain a 100 μM final compound concentration. Next, PARK7 (6 μL, final concentration 0.2 μM) was dispensed using a Biotek MultiflowFX liquid dispenser and incubated for 2 h, followed by dispensing the probe JYQ-107 (2 μL, final concentration 20 nM). After 2 h incubation, the FP signal was recorded on a BMG Labtech PHERAstar plate reader (λex/em 480/520 nm). The relative loss of FP signal compared with reference controls was used to calculate the remaining enzyme activity.
# Chain of Parkinson's disease protein 7 (PARK7/DJ1) (Q99497 whole entry, looked up): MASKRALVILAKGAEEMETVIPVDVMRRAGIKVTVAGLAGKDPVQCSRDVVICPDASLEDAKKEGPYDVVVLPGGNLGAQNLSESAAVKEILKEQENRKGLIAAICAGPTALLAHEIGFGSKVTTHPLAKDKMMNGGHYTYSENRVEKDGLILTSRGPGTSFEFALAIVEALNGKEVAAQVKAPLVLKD
row,SMILES,Inhibition %
1,CC1(C)OB(c2cccc(S(N)(=O)=O)c2)OC1(C)C,2.2%
2,O=C(CCl)N1CCNC1=O,78%
3,C=CS(=O)(=O)c1ccccc1,9.43%
4,Cc1nn(C)c(Cl)c1Cn1c(-c2ccccc2)noc1=O,3.8%
5,C=CC(=O)N1CCC2(CCOCC2)CC1,5.66%
6,O=C(CCl)c1ccc(F)cc1F,18.5%
7,O=C(O)Cc1ccccc1CS,89.6%
8,CN(CCOc1ccccc1F)c1cccnc1C#N,40.3%
9,Cc1cc(=O)oc2cc(OCC3CO3)ccc12 (stereo not shown),7.44%
10,N#CC(=Cc1cccs1)C(N)=O,10.8%
11,N#Cc1cnccc1S,92.5%
12,C=CC(=O)N1CCN(C(=O)c2cccc(Cl)c2)CC1,4.01%
13,CC1(C)OB(c2cccc3occc23)OC1(C)C,10.2%
14,O=C(CCl)NCc1ccc(C(=O)N2CCCC2)cc1,4.96%
15,C=CC(=O)Nc1ccccn1,3.17%
16,C=CC(=O)N1CCC(CS(C)(=O)=O)C1 (stereo not shown),4.28%
17,Cc1nn(C)c(NS(=O)(=O)C=Cc2ccccc2)c1C,11.2%
18,CS(=O)(=O)C(C#N)=Cc1cnn(-c2ccccc2)c1,10.2%
19,O=C(CCl)c1ccc(F)c(Cl)c1,99.2%
20,Cl.O=S(=O)(F)C1CCCNC1 (stereo not shown),8.33%
21,COc1ccccc1-c1nnc(-c2ccc(S(=O)(=O)F)cc2)o1,9.83%
22,COc1cc(S(=O)(=O)F)c(Cl)cc1C(=O)O,97.8%
23,O=C(CCl)NC(=O)Nc1ccc2c(c1)OCO2,1.46%
24,Cc1ccnc(NS(=O)(=O)c2ccc(S(=O)(=O)F)cc2)c1,16.1%
25,O=C1CC2(CCN(Cc3ccc(Cl)cc3Cl)CC2)N1,-1.16%
26,N#CN(Cc1ccc(C(N)=O)cc1)c1ccc(F)cc1,3.09%

row,SMILES,Inhibition %
1,O=C(O)CCc1ccc(S(=O)(=O)F)cc1,82.3%
2,C=CC(=O)NC1(C2CC2)CCOCC1,7.04%
3,O=C1OCCC1N1CC=C(c2c[nH]c3ccccc23)CC1 (stereo not shown),4.4%
4,C=CC(=O)NCC1CC2(CCOCC2)CO1 (stereo not shown),5.16%
5,CCCNC(=O)C(C#N)=Cc1oc(C)nc1C,19.4%
6,CCC(NC(=O)CCl)c1ccc(Cl)cc1 (stereo not shown),14.1%
7,O=C(CCl)Nc1ccc(NC(=O)c2cccs2)cc1,28%
8,C=CC(=O)N1CC(Cc2cccs2)C1,12.5%
9,O=C(CCCl)NC1CCCc2ccccc21 (stereo not shown),2.39%
10,C=CC(=O)NC[C@H]1CC[C@H](c2ccccc2)O1,2.73%
11,O=C(CCl)Nc1ccc2ccccc2c1,55.8%
12,CC1(C)OB(c2ccc(OCCS(C)(=O)=O)cc2)OC1(C)C,-1.19%
13,C=CC(=O)N1CCC(C)C(OC)C1 (stereo not shown),7.85%
14,O=c1[nH]nc(-c2ccco2)o1,50.5%
15,O=C(CCCl)Nc1ccccc1,3.48%
16,O=C(Nc1ccccc1)C1CCN(C(=O)CCl)CC1,12.6%
17,CN(Cc1ccco1)c1ccc(C#N)nc1,25.1%
18,CC(C)C(=O)Nc1ccc(C(=O)CCl)cc1,2.39%
19,O=C(O)c1ccc2c(=O)[nH]c(S)nc2c1,11.3%
20,N#Cc1cnn(Cc2ccc(S(=O)(=O)F)cc2)c1,7.21%
21,NC(=O)CCN(C(=O)CCl)c1ccccc1,67.4%
22,CCc1nn(C)cc1NS(=O)(=O)c1cccc(S(=O)(=O)F)c1,95.4%
23,COc1cc(C)c(C(C)NC(=O)CCl)cc1OC (stereo not shown),3.84%
24,CN(CC12CC3CC(CC(C3)C1)C2)C(=O)CCl,9.71%
25,C=CC(=O)NCc1coc2ccccc12,7.72%
26,C=CC(=O)NCc1cc2n(n1)CCCC2,10.1%

row,SMILES,Inhibition %
1,C=CC(=O)N1C[C@]2(C)CC[C@@H](C2)C1(C)C,15%
2,C=CC(=O)Nc1ccc(S(=O)(=O)N2CCCC2)cc1,8.4%
3,C=CC(=O)N1CCc2ccc(C(=O)O)cc2CC1,4.84%
4,C=CC(=O)NC1CCOC2(CCSC2)C1 (stereo not shown),6.26%
5,CC(C)N1CCOC(CCl)C1 (stereo not shown),5.12%
6,O=S1(=O)C=CC(O)C1 (stereo not shown),4.75%
7,CC(=O)c1oc2ccccc2c1NC(=O)CCl,9.9%
8,Cn1nncc1C(=O)CCl,82.2%
9,O=C1CN(C(=O)CCl)CCN1,62.6%
10,Cc1csc(NC(=O)CCN2C(=O)CCC2=O)n1,5.08%
11,N#Cc1ccc(N2CCC3(CCOC3)C2)cn1 (stereo not shown),-4.97%
12,CC(C)C(=O)Nc1ccc(CNC(=O)n2ccnc2)cc1,0.0136%
13,CN1CCN(CCCCl)CC1.Cl.Cl,9.44%
14,N#Cc1ccc(Cl)c(Cl)n1,5.12%
15,Nc1cccc(OC2CC(=O)N2)c1 (stereo not shown),18.6%
16,OB(O)C1CCN(Cc2cc(-c3ccccn3)n[nH]2)C1 (stereo not shown),29.8%
17,CC(C)C1(c2ccccc2)CO1 (stereo not shown),4.43%
18,N#Cc1cccc(N2CC(O)CC2c2ccccc2)n1 (stereo not shown),96.9%
19,CCC1(C(=O)Nc2cccc(S(=O)(=O)F)c2)CCC1,93.8%
20,COC(=O)c1ccc(Cl)cc1S(=O)(=O)F,96.1%
21,CN(C(=O)CC1OCCCO1)C1CCCCC1,3.82%
22,Cc1cc(C=C(C#N)C(=O)O)c(C)n1CC1CCCO1 (stereo not shown),11.7%
23,Cc1cn2c(C=C(C#N)c3ccccn3)c(C)nc2s1,13.6%
24,C=CC(=O)NCC1=CCOCC1,6.41%
25,O=C(CCl)NCc1ccc(F)cc1C(F)(F)F,13.5%
26,Cc1cc(C#N)cc(C(=O)O)n1,4.24%

row,SMILES,Inhibition %
1,Cl.O=C(CCl)c1ccncc1,95.3%
2,CN(CC(=O)Nc1ccccc1Cl)C(=O)CCl,42.3%
3,O=C(O)CC1(CS)CC1,80.8%
4,C=CC(=O)Nc1cn(C)nc1C1CC1,10%
5,CC(=O)NCCc1ccc(C(=O)CCl)cc1F,81.3%
6,CC1CC(N2CCc3c(nc(C4CC4)n3C)C2)C(=O)O1 (stereo not shown),5.37%
7,Cl.O=C(CCl)Nc1ccc(CN2CCOCC2)cc1,40.1%
8,Cn1ccnc1C(=O)CCl,32.3%
9,CC(C#N)NS(=O)(=O)c1cccc(S(=O)(=O)F)c1 (stereo not shown),102%
10,Cc1ccnc(S)n1.Cl,5.09%
11,COc1ccccc1CCNC(=O)CCl,15.8%
12,O=C(CCl)Nc1ccc2c(c1)OC1(CCCCC1)O2,93.3%
13,C=CC(=O)Nc1cccc(C(F)(F)F)c1,9.31%
14,O=C1NC(=O)C(CS)N1 (stereo not shown),84.8%
15,FC(F)(F)c1ccc(S)nn1,25.5%
16,CC1CC(N2CCN(C)c3ccccc3C2)C(=O)O1 (stereo not shown),0.987%
17,N#CC(=Cc1ccco1)C(=O)Nc1nnc(C(F)F)s1,4.49%
18,COc1cc(C=C(C#N)C(=O)NC(C)C)cc(Cl)c1O,-0.272%
19,C=CC(=O)NC1CCC2(CC1)CC2(F)F (stereo not shown),3.45%
20,Cc1cc(C(=O)Cn2cnc(C#N)n2)c(C)s1,2.94%
21,C=CC(=O)NC1C2CCOC2C12CCC2 (stereo not shown),8.04%
22,CCn1nc(C)c(C(=O)CCl)n1,13.1%
23,C=CC(=O)Nc1ccccc1N1CCNC(=O)C1,10.7%
24,O=C(O)CNS(=O)(=O)C=Cc1ccccc1,84.3%
25,O=C(CCl)NCc1ccc(N2CCOCC2)c(F)c1,10.8%
26,COc1nc(C#N)sc1C,2.94%

row,SMILES,Inhibition %
1,O=C(CCl)c1ccc2[nH]c(=O)[nH]c2c1,63.2%
2,C=CC(=O)N1CC(C)OC(COC)C1 (stereo not shown),6.19%
3,O=c1[nH]c(-c2cccc(S(=O)(=O)F)c2)nc2sc3c(c12)CCC3,88.5%
4,Cl.NC1C=CS(=O)(=O)C1 (stereo not shown),9.63%
5,C=C(Cl)CSc1nc2ccsc2c(=O)n1C,13.1%
6,Cc1nc(C(C)(C)C)nc(S)c1C(=O)O,1.97%
7,C=CC(=O)NCCc1nc2ccc(F)cc2n1C,3.72%
8,Cc1cc(B2OC(C)(C)C(C)(C)O2)ccc1N,8.63%
9,CC1CC(C)CC2(C1)NC(=O)N(CCC1OCCO1)C2=O (stereo not shown),2.2%
10,CCS(=O)(=O)N1CCc2cc(C(=O)CCl)ccc21,11.9%
11,O=C(O)CCNS(=O)(=O)C=Cc1ccccc1,6.07%
12,O=S(=O)(F)c1ccc(C(F)(F)F)cn1,6.36%
13,O=C(NCC(F)(F)F)n1ccnc1,6.27%
14,CCN(C(=O)CCl)C1CCCCC1,9.37%
15,C=CC(=O)N1CCOC(c2ccc(C(F)(F)F)cc2)C1 (stereo not shown),1.86%
16,CCC1(CNS(=O)(=O)C=Cc2ccccc2)CCOCC1,6.07%
17,Cl.Cl.NC1CCN(C2CCOC2=O)CC1 (stereo not shown),5.74%
18,CC1CC1C(=O)N1CCC(CS(=O)(=O)F)C1 (stereo not shown),96.8%
19,Cc1cc(C=C(C#N)C(=O)O)c(C)n1CC(C)C,8.48%
20,Cc1ccccc1CCNC(=O)n1ccnc1,101%
21,N#CC1(NS(=O)(=O)c2ccc(S(=O)(=O)F)cc2)CCC1,31.4%
22,Cc1cc(C(=O)Cn2cnc(C#N)n2)c(C)[nH]1,7.96%
23,O=C(CCl)Nc1cc2ccccc2cc1C(=O)O,66.3%
24,O=C(CCl)Nc1ccc(S(=O)(=O)C(F)F)cc1,65.8%
25,O=C(CCl)Nc1cc(C2CC2)nn1-c1ccccc1,18.1%
26,C=CC(=O)Nc1cc(S(=O)(=O)N(C)C)ccc1Cl,6.55%
